Assay results reported in PubChem BioAssay (NCATS).
Records with an inconclusive call do not appear. The source made the active and inactive calls. Calls come from the whole dose curve; as a rule, active = well fitted curve in the direction sought with a large enough effect; inconclusive = small, poorly fitted or top-dose-only effect, or another doubt; inactive = no such curve, though single readings can be large; an effect the other way counts as inactive or inconclusive.

Tests used:
[1] = qHTS for inhibitors of adenylyl cyclases using a fission yeast platform: a pilot screen against the NCATS LOPAC library (AID 1347410);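 note: plate controls were DMSO vehicle for no effect and DPI positive control for full effect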
Procedure, shortened: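 S. pombe CHP2027 (AC9-GNAS-PDE4D2) carrying PKA-repressed fbp1-GFP, incubated 18 h at 30C in EMM with LOPAC compounds at up to 57 uM. GFP gain-of-signal read by laser scanning cytometry; DMSO negative control.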

[2] = biological target: Protein phosphatase 1D (Homo sapiens) (UniProt O15297); assay: RapidFire Mass Spectrometry qHTS Assay for Modulators of WT P53-Induced Phosphatase 1 (WIP1) (AID 1347424);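 note: amount of dephosphorylated VEPPL-S-QETFS peptide product formed by WIP1; series mostly up to about 63 µM; plate controls were DMSO wells for no effect and GSK830371 inhibitor control at 10 µM for full effect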
Procedure, shortened: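 10 nM WIP1 + cpd, 1 h RT; + 2 uM VEPPL-pS-QETFS, 5 min RT; stop 0.5% formic acid; labelled product standard 1 uM; RapidFire MS. Buffer 50 mM Tris pH 7.5, 30 mM MgCl2, 1 mM TCEP.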

[3] = biological target: Protein phosphatase 1D (Homo sapiens) (UniProt O15297); assay: Rhodamine-PBP qHTS Assay for Modulators of WT P53-Induced Phosphatase 1 (WIP1) (AID 1347425); note: % of control where 0% means no effect
Procedure, shortened: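 5 nM WIP1 + 10 uM Rh-PBP, 50 mM Tris pH 7.5, 30 mM MgCl2, 1 mM TCEP, 0.1 mM EGTA, BSA; cpds pinned, 1 hr RT; + 10 uM phosphopeptide; fluorescence 1-min reads x 11 min; delta = f1 - f0.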

[4] = Validation qHTS assay for inhibitors of Activation Induced Cytidine Deaminase (AID): UDG Counterscreen signal (AID 1347427); note: 0% is about no effect
Procedure, shortened: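 Counterscreen read of UDG activity (2 U/mL, 4/3x) in the FRET deamination format with AID (1 uM, 4/3x), DJC20/DJC23 substrates (250 nM, 4x), 4 h at room temperature. NaOH stop, fluorescence at 560 ex/665 em.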

[5] = Primary qHTS for inhibitors of La Crosse Virus (LACV) - induced cell death in SH-SY5Y cells (AID 1508616);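 note: top concentration of the series differs between compounds; 0% = infected DMSO wells and 100% = uninfected DMSO wells; higher means more rescue of cells from virus-induced death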
Procedure, shortened: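 Protection against LACV-induced cell death is scored in SH-SY5Y cells exposed to compounds and virus (0.01 MOI) for 6 days. Data normalized to virus-infected DMSO wells and virus-free DMSO wells.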

[6] = biological target: Calcium and integrin-binding protein 1 (Homo sapiens) (UniProt Q99828); assay: Primary qHTS for Identification of Calcium Integrin Binding Protein 1 (CIB1) Competitor (AID 1508620);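 note: GST tagged CIB1 binding a fluorescein labelled alphaIIb integrin peptide tracer; top concentration of the series differs between compounds; % is set by controls: 0 for no effect and ±100 for the full control effect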
Procedure, shortened: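 CIB1-GST (1 uM final) and compound incubated 15 min at room temperature before adding FITC-alphaIIb peptide tracer (100 nM final). Competition for binding read by fluorescence polarization (ex 480, em 540) after another 15 min at room temperature.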

[7] = biological target: Calcium and integrin-binding protein 1 (Homo sapiens) (UniProt Q99828); assay: Validation qHTS for Identification of Calcium Integrin Binding protein 1 (CIB1) Competitor (AID 1508618); note: % is set by controls: 0 for no effect and ±100 for the full control effect
Procedure, shortened: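 Displacement of FITC-alphaIIb peptide (100 nM) from CIB1-GST (1 uM) is monitored by polarization in quantitative HTS format; buffer carries 5 mM CaCl2 and 125 mM NaCl at pH 7.4, incubations are at room temperature.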

[8] = biological target: Single-stranded DNA cytosine deaminase (Homo sapiens) (UniProt Q9GZX7); assay: Validation qHTS assay for inhibitors of Activation Induced Cytidine Deaminase (AID): AID signal (AID 1347429); note: % is set by controls: 0 for no effect and ±100 for the full control effect
Procedure, shortened: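 Fluorescence at 540 nm excitation and 590 nm emission reports ssDNA cytosine deamination by AID, with UDG in the same well. Compound-treated reactions ran 4 hr at room temperature with DJC20/DJC23 substrate, followed by 30 min NaOH treatment.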

Protein phosphatase 1D (Homo sapiens), sequence (O15297 whole entry, looked up): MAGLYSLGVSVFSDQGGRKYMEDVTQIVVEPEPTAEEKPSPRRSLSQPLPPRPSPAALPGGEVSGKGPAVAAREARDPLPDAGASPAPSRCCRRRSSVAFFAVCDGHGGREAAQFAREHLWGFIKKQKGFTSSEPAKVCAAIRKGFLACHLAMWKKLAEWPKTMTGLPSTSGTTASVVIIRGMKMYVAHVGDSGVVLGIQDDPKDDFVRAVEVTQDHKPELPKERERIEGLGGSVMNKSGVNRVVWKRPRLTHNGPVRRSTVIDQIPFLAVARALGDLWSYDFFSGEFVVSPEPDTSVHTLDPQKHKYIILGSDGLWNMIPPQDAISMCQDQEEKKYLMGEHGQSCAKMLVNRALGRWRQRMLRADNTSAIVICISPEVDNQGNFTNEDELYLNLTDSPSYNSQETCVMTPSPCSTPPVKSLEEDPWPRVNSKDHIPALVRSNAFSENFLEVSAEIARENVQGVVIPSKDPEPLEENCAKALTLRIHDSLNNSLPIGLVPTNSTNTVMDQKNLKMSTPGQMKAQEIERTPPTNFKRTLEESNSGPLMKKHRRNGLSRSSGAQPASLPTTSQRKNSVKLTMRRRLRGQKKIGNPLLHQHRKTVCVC
Single-stranded DNA cytosine deaminase (Homo sapiens), sequence (Q9GZX7 whole entry, looked up): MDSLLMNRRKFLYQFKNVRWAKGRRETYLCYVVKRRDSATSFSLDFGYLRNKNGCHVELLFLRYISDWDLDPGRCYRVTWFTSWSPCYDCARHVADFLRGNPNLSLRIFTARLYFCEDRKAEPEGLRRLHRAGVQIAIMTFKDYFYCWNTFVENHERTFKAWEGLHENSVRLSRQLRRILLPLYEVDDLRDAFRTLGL
Calcium and integrin-binding protein 1 (Homo sapiens), sequence (Q99828 whole entry, looked up): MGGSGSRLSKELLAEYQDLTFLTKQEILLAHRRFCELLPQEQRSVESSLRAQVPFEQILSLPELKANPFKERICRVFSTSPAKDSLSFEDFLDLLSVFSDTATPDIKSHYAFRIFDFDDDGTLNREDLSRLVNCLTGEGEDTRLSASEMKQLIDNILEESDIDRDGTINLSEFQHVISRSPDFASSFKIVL

CCCOc1ccccc1-c1nc2n[nH]nc2c(=O)[nH]1
inactive: outcome [1] | Potency [2] | outcome [3] | outcome [4] | Potency [5] | Potency [6]

Nc1nc(N)c2nc(-c3ccccc3)c(N)nc2n1
inactive: outcome [1] | Potency [2] | outcome [3] | outcome [4] | Potency [5] | outcome [7] | Potency [6]

CCCCCN(CCCCC)C(=O)C(CCC(=O)O)NC(=O)c1ccc(Cl)c(Cl)c1 (configuration not stated)
inactive: outcome [1] | Potency [2] | outcome [4] | Potency [5]

CCCC(C(=O)OCCN(CC)CC)(c1ccccc1)c1ccccc1
inactive: outcome [1] | Potency [2] | outcome [3] | outcome [4] | Potency [5] | Potency [6]

Cc1ccc(=O)n(-c2ccccc2)c1
inactive: outcome [1] | Potency [2] | outcome [3] | outcome [4] | Potency [5] | outcome [7] | Potency [6]

CC1=NS(=O)(=O)c2cc(Cl)ccc2N1
inactive: outcome [1] | Potency [2] | outcome [3] | outcome [4] | Potency [5] | outcome [7] | Potency [6]

NC(=Nc1ccccc1)Nc1ccccc1
inactive: Potency [2] | outcome [3] | Potency [5] | Potency [6]

CCN1CCC[C@H]1CNC(=O)c1c(O)c(Cl)cc(Cl)c1OC
inactive: outcome [1] | Potency [2] | outcome [3] | outcome [4] | Potency [5] | outcome [7] | Potency [6]

NC(=O)N1c2ccccc2C=Cc2ccccc21
inactive: outcome [1] | Potency [2] | outcome [3] | outcome [4] | Potency [5] | outcome [7] | Potency [6]

CN(C)C(=O)Oc1cccc([N+](C)(C)C)c1
inactive: outcome [1] | Potency [2] | outcome [3] | outcome [4] | Potency [5] | outcome [7] | Potency [6]

Cc1nc2ccccn2c(=O)c1CCN1CCC(C(=O)c2ccc(F)cc2)CC1
inactive: outcome [1] | Potency [2] | outcome [3] | outcome [4] | Potency [5] | outcome [7] | Potency [6]

CN(C)CCOC(=O)COc1ccc(Cl)cc1
inactive: outcome [1] | Potency [2] | outcome [3] | outcome [4] | Potency [5] | outcome [7] | Potency [6]

Cc1ccc(/C(=C\CN2CCCC2)c2ccccn2)cc1
inactive: Potency [2] | outcome [3] | outcome [4] | Potency [8] | Potency [5] | outcome [7] | Potency [6]

OCCN1CCN(CC/C=C2/c3ccccc3Sc3ccc(C(F)(F)F)cc32)CC1
inactive: outcome [1] | Potency [2] | outcome [3] | outcome [4] | Potency [5] | outcome [7] | Potency [6]

CCCN(CCC)CCc1cccc2c1CC(=O)N2
inactive: outcome [1] | Potency [2] | outcome [3] | outcome [4] | Potency [5] | outcome [7] | Potency [6]

COC(=O)C1=C(C)NC(C)=C(C(=O)OCCN(C)Cc2ccccc2)C1c1cccc([N+](=O)[O-])c1 (configuration not stated)
inactive: outcome [1] | Potency [2] | outcome [4] | Potency [8] | Potency [5] | Potency [6]

COc1cc(C(=O)OCCCN2CCCN(CCCOC(=O)c3cc(OC)c(OC)c(OC)c3)CC2)cc(OC)c1OC
inactive: outcome [1] | Potency [2] | outcome [4] | Potency [8] | Potency [5] | outcome [7]

CCCCOCCOCCOCc1cc2c(cc1CCC)OCO2
inactive: Potency [2] | outcome [3] | Potency [5] | Potency [6]

COc1ccc(CN(CCN(C)C)c2ccccn2)cc1
inactive: outcome [1] | Potency [2] | outcome [3] | Potency [5] | outcome [7] | Potency [6]

CC(C)COCC(CN(Cc1ccccc1)c1ccccc1)N1CCCC1 (configuration not stated)
inactive: outcome [1] | Potency [2] | outcome [3] | outcome [4] | Potency [5] | outcome [7] | Potency [6]

CN(C)CC[C@@H](c1ccc(Br)cc1)c1ccccn1
inactive: outcome [1] | Potency [2] | outcome [3] | outcome [4] | Potency [5] | outcome [7] | Potency [6]

Fc1ccc(C(c2ccc(F)cc2)N2CCN(C/C=C/c3ccccc3)CC2)cc1
inactive: outcome [1] | Potency [2] | outcome [3] | outcome [4] | Potency [5] | outcome [7] | Potency [6]

NC(Cc1ccc(Cl)cc1)C(=O)O (configuration not stated)
inactive: outcome [1] | activity change, negative = inhibition [2] 4.3% [at 0.505 µM] | activity change, negative = inhibition [3] -2.63% [at 0.575 µM] | outcome [4] | Potency [5] | outcome [7] | activity change, negative = inhibition [6] -1.79% [at 1.07 µM]
